# Laboratory results: PubChem BioAssay (NCATS)
# Values joined by “and” are separate entries in the source; they are usually repeats but may differ in a detail not shown here. Equal values may be shown once. Records with an inconclusive call do not appear. Active and inactive are the calls of the source. Unless noted, calls follow the shape of the dose curve; as a rule, active = well fitted curve in the direction sought with a large enough effect; inconclusive = small, poorly fitted or top-dose-only effect, or another doubt; inactive = no such curve, though single readings can be large; an effect the other way counts as inactive or inconclusive.
# How the values were obtained:
# [1] = qHTS for compounds that reverse cellular toxicity of Amyloid beta (A-beta) peptide in yeast: LOPAC Validation Assay (AID 720559);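 also: plate controls were DMSO for no effect and equimolar ferric chloride plus clioquinol rescue for full effect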
# Outline: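 Activity is expressed relative to DMSO and an equimolar ferric chloride/clioquinol mix. Compounds were pinned into medium with A-beta-expressing yeast, grown 48 hr at 30 C, then read by absorbance at 600 nm.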
# [2] = qHTS for Activators of Parkin Expression: LOPAC Validation Assay (FLuc Reporter) (AID 720573;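 also: 0% = DMSO and 100% = positive control compounds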)
# Outline: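 A neuronal cell line harbouring FLuc and NLuc reporters behind the Parkin promoter was exposed to compounds for 24 h. Firefly luciferase signal, measured after 10 min with detection reagent, was scaled to DMSO and positive-control wells.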
# [3] = qHTS assay for small molecule agonists of the antioxidant response element (ARE) signaling pathway measured by Nrf2-dependant transcriptional activity (AID 720636; active = well fitted curve in the direction sought with a large enough effect in the repeat runs; an effect the other way counts as inactive or inconclusive; also: % of control where 0% means no effect)
# Outline: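 ARE-luc HepG2 cells carrying an Nrf2-responsive luciferase reporter were plated in medium with 1% dialyzed FBS, left 6 hr at 37 C to attach, then exposed to compound for 16 hr. Luciferase luminescence was read after ONE-Glo addition.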
# [4] = molecular target: T1, Hexokinase-4 (Homo sapiens) + Glucokinase regulatory protein (Homo sapiens) (UniProt P35557+Q14397); assay: qHTS assay for inhibitors of recombinant human GCK-GKRP interaction: Diaphorase-coupled assay (AID 743205)
# T1 sequence (P35557 whole entry, looked up): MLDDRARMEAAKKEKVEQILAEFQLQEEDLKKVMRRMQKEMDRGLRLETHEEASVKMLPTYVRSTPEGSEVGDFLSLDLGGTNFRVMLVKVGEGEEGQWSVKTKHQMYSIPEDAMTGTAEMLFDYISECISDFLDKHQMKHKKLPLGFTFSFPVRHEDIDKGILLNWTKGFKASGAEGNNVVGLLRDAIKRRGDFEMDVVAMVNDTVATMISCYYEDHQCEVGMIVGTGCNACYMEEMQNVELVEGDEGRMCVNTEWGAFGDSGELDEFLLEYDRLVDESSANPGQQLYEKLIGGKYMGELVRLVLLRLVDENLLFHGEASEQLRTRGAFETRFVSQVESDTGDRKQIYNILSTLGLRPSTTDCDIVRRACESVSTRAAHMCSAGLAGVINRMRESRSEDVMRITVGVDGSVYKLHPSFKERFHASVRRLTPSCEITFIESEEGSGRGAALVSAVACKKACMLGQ
# T1 sequence (Q14397 whole entry, looked up): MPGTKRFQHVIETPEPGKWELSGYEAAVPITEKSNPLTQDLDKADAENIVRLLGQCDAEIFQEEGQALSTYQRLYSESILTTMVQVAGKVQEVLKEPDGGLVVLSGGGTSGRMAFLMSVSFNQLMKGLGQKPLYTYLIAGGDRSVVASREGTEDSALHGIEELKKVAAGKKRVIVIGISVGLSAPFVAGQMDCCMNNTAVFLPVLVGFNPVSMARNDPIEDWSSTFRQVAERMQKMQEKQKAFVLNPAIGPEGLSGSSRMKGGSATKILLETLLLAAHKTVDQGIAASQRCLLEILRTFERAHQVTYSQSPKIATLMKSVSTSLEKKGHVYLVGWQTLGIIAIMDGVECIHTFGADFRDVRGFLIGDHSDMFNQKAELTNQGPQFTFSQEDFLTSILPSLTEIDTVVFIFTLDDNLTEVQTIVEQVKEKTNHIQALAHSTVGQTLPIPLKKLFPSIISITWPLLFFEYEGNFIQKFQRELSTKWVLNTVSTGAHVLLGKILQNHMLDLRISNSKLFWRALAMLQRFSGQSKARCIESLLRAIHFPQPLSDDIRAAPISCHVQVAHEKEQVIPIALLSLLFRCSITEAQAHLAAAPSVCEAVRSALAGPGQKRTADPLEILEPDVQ
# Outline: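 Inhibitors of the GCK–GKRP complex relieve GKRP suppression of GCK, detected through a G6PDH–diaphorase cascade reducing resazurin. Human GST-GCK and FLAG-GKRP are used at 10 nM with 5 mM glucose and 0.4 mM ATP.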
# [5] = molecular target: T1, Hexokinase-4 (Homo sapiens) + Glucokinase regulatory protein (Homo sapiens); assay: qHTS assay for inhibitors of recombinant human GCK-GKRP interaction: ADP-Glo assay (AID 743206);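 also: plate controls were DMSO plus enzyme for no effect and no enzyme for full effect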
# Outline: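 GST-GCK and FLAG-GKRP (15 nM each in the dispensed mix, with 2 uM S6P) react with 0.4 mM ATP and 5 mM glucose (final) in Hepes pH 7.6 for 60 min at room temperature. ADP is measured by ADP-Glo luminescence.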
# [6] = molecular target: T1, Hexokinase-4 (Homo sapiens) + Glucokinase regulatory protein (Homo sapiens); assay: qHTS assay for inhibitors of recombinant human GCK-GKRP interaction: HTRF assay (AID 743207);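 also: 0% = DMSO with GCK present and -100% = DMSO wells lacking GCK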
# Outline: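 Steps: dispense GCK–GKRP complex (5 nM each, GST- and FLAG-tagged) with 2 uM S6P; pin in compounds; add XL665/Eu-cryptate-labelled antibodies; incubate 60 min at room temperature; read time-resolved FRET at 665 and 615 nm.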
# [7] = qHTS Assay for Identifying Gametocytocidal Compounds (AID 743244); also: potency is read from the fitted curve at half-maximal effect;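 as to max response: % is scaled to controls: 0 for no effect and ±100 for the full control effect; actives lower the fluorescent signal which means gametocytes are killed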; settings: P. falciparum 3D7 stage III-V gametocytes, alamarBlue, 72 h; max response: stronger effect = lower value
# Outline: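 Stage III-V P. falciparum 3D7 gametocytes, 20,000 per well, were exposed to compounds for 72 h at 37C, 5% CO2. AlamarBlue was then added for 24 h and viability was read as fluorescence at Ex 525/Em 598 nm.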
# [8] = qHTS assay for cell viability of the p53RE-bla HCT-116 cell line (AID 743292); also: nearly all actives have a fitted effect of over 55% in size; also: potency is read from the fitted curve at half-maximal effect
# Outline: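 CellSensor p53RE-bla HCT-116 cells, 4,000/well, preincubated 5 h at 37 C, then exposed to compounds in DMSO for 16 h at 37 C. Viability read as CellTiter-Glo luminescence (intracellular ATP) after 30 min at room temperature.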
# [9] = qHTS profiling of the MIPE4 collection as inhibitors of Plasmodium falciparum (3D7) proliferation (AID 743344; call rule not given here;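 also: scaled between DMSO vehicle wells and 0.29 µM artemisinin as full inhibition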); settings: P. falciparum 3D7 in erythrocytes, SYBR Green DNA fluorescence, 72 h; at 28.5 µM (top of the series) unless noted
# Outline: (§1)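 Erythrocytes infected with P. falciparum (0.3% parasitemia, 2.5% hematocrit) incubated with compounds 72 h at 37 C, 5% CO2. Lysis with saponin/Triton buffer containing SYBR Green I, overnight at room temperature in the dark; DNA fluorescence (485/535 nm) normalised to 0.29 uM artemisinin and DMSO.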
# [10] = qHTS assay for small molecule antagonists of the retinoid-related orphan receptor gamma (ROR-gamma) signaling pathway - cell viability counter screen (AID 720652; active = well fitted curve in the direction sought with a large enough effect in the repeat runs; an effect the other way counts as inactive or inconclusive;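 also: CHO reporter cells with doxycycline-induced ROR-gamma expression; compound exposure lasted 16 hr before ATP read; % is scaled to controls: 0 for no effect and ±100 for the full control effect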)
# Outline: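 Cytotoxicity is quantified via intracellular ATP (CellTiter-Glo luminescence) in doxycycline-induced CHO ROR response element-luciferase reporter cells treated with compound for 16 hr at 37 C, 5% CO2.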
# [11] = qHTS assay for small molecule agonists of the antioxidant response element (ARE) signaling pathway measured by Nrf2-dependant transcriptional activity - cell viability counter screen (AID 720653; active = well fitted curve in the direction sought with a large enough effect in the repeat runs; an effect the other way counts as inactive or inconclusive; also: % is scaled to controls: 0 for no effect and ±100 for the full control effect); settings: ARE-bla HepG2 viability, CellTiter-Glo ATP luminescence, 16 h; max response: stronger effect = lower value
# Outline: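 ARE-bla HepG2 cells (2,000/well) rested 5 hrs at 37C/5% CO2, then exposed to compounds in DMSO for 16 hrs. Viability was read in the same wells as intracellular ATP by luminescence, 30 min at room temperature after reagent addition.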
# [12] = qHTS assay for cell viability of HEK293 cells (AID 743288); settings: ATP luminescence (CellTiter-Glo), 18 h; max response: stronger effect = lower value; also: nearly all actives have a fitted effect of over 50% in size; also: potency is read from the fitted curve at half-maximal effect; as to max response: % is scaled to controls: 0 for no effect and ±100 for the full control effect
# Outline: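 The Tox21 protocol used parental HEK293 cells treated for 18 h at 37 C with compounds delivered by pintool; ATP-coupled luminescence after 30 min at room temperature gave viability.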
# [13] = qHTS profiling for inhibitors of Plasmodium falciparum (3D7) proliferation (AID 743322; call rule not given here;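 also: infected erythrocytes exposed to compound for 72 h before lysis; 100% = DMSO vehicle wells and 0% = 0.29 µM artemisinin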); settings: P. falciparum 3D7 proliferation; at 28.7 µM (top of the series)
# Outline: as §1
# [14] = qHTS profiling for inhibitors of Plasmodium falciparum (DD2) proliferation (AID 743323; call rule not given here); settings: lower = more inhibition; at 28.7 µM (top of the series)
# Outline: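 Parasite DNA quantified by SYBR Green fluorescence (ex 485, em 535 nm) after saponin/Triton lysis and overnight dark incubation. Cultures: 0.3% parasitemia, 2.5% hematocrit, 72 h, 37 C; data scaled between DMSO and 0.29 uM artemisinin.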
# [15] = qHTS profiling for inhibitors of Plasmodium falciparum (HB3) proliferation (AID 743324); settings: Plasmodium falciparum HB3 blood-stage proliferation; at 28.7 µM (top of the series);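 also: 100% = DMSO vehicle wells and 0% = artemisinin-treated control wells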
# Outline: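 P. falciparum HB3 grown in erythrocytes (0.3% parasitemia, 2.5% hematocrit final) with compound for 72 h at 37 C, 5% CO2. Parasite DNA detected by SYBR Green after saponin/triton lysis overnight; normalized to 0.29 uM artemisinin and DMSO.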
compound,measurement,setting,value
Nc1nc(N)c2nc(CNc3ccc(C(=O)NC(CCC(=O)O)C(=O)O)cc3)cnc2n1 (stereo not given),outcome,[1],inactive
same,outcome,[2],inactive
same,outcome,[3],inactive
same,outcome,[4],inactive
same,outcome,[5],inactive
same,outcome,[6],inactive
same,max response,[7],32.7% (inactive)
same,Potency,[8],0.0891 µM (active)
same,"parasite growth, % of DMSO control",[9],25%
CC1(C)[C@H](C(=O)O)N2C(=O)C[C@H]2S1(=O)=O,max response,[7],0.138% (inactive)
CCN[C@H]1C[C@H](C)S(=O)(=O)c2sc(S(N)(=O)=O)cc21,max response,[7],4.01% (inactive)
same,"parasite growth, % of DMSO control",[9],93.1%
CCCCCCNC(=O)n1cc(F)c(=O)[nH]c1=O,max response,[7],-3.88% (inactive)
same,"parasite growth, % of DMSO control",[9],59%
Nc1nc(F)nc2c1ncn2[C@@H]1O[C@H](CO)[C@@H](O)[C@@H]1O,max response,[7],0.368% (inactive) and 0.376% (inactive)
O=P(O)(O)C(O)(Cc1cccnc1)P(=O)(O)O,max response,[7],8.36% (inactive)
same,"parasite growth, % of DMSO control",[9],71.4%
CC(C)OC(=O)C(C(=O)OC(C)C)=C1SC=CS1,max response,[7],13.6% (inactive)
same,"parasite growth, % of DMSO control",[9],89%
C[C@@H]1C[C@H]2[C@@H]3CCC4=CC(=O)C=C[C@]4(C)[C@@]3(Cl)[C@@H](O)C[C@]2(C)[C@@]1(OC(=O)c1ccco1)C(=O)CCl,max response,[7],3.64% (inactive)
same,"parasite growth, % of DMSO control",[9],5.2%
Cc1nnc(NS(=O)(=O)c2ccc(N)cc2)s1,outcome,[3],inactive
same,Potency,[10],inactive
same,max response,[11],4.88% (inactive)
same,max response,[7],-4.6% (inactive)
same,max response,[12],0.46% (inactive)
same,Potency,[8],inactive
same,"parasite growth, % of DMSO control",[9],22.2%
CNC1CCCN(c2c(F)cc3c(=O)c(C(=O)O)cn(C4CC4)c3c2OC)C1 (stereo not given),max response,[7],-8.7% (inactive)
same,"parasite growth, % of DMSO control",[9],20.4%
CC(C)Cn1cnc2c(N)nc3ccccc3c21,max response,[7],-6.2% (inactive)
same,"parasite growth, % of DMSO control",[9],43.4%
O=NN(CCCl)C(=O)NC1CCCCC1,max response,[7],-7.36% (inactive)
O=C(O)c1cn(C2CC2)c2cc(N3CCNCC3)c(F)cc2c1=O,max response,[7],4.49% (inactive)
same,remaining parasite growth % (stronger effect = lower value),[13],95%
same,"activity, percent of control",[14],90.7%
same,"remaining proliferation (% of control), lower = more inhibition",[15],92.1%
same,"parasite growth, % of DMSO control",[9],75.2%
CC(=O)Oc1ccccc1C(=O)Nc1ncc([N+](=O)[O-])s1,outcome,[3],inactive
same,Potency,[12],28.2 µM (active)
same,"parasite growth, % of DMSO control",[9],4.65% [at 57.5 µM]
COc1ccc2cc3[n+](cc2c1OC)CCc1cc2c(cc1-3)OCO2,outcome,[3],inactive
same,Potency,[10],inactive
same,max response,[11],-27.8% (inactive)
same,max response,[12],-16% (inactive)
same,Potency,[8],inactive
same,"parasite growth, % of DMSO control",[9],5.45%
CC(C)C1CCC(C(=O)N[C@H](Cc2ccccc2)C(=O)O)CC1 (stereo not given in full),max response,[7],6.84% (inactive)
same,"parasite growth, % of DMSO control",[9],87.2%
COc1ncnc(NS(=O)(=O)c2ccc(N)cc2)c1OC,max response,[7],-8.03% (inactive)
same,remaining parasite growth % (stronger effect = lower value),[13],82.4%
same,"activity, percent of control",[14],85.3%
same,"parasite growth, % of DMSO control",[9],170%
CNS(=O)(=O)Cc1ccc2[nH]cc(CCN(C)C)c2c1,max response,[7],0.507% (inactive)
same,"parasite growth, % of DMSO control",[9],64.4%
OC(Cn1cncn1)(Cn1cncn1)c1ccc(F)cc1F,outcome,[3],inactive
same,max response,[11],0.0873% (inactive)
same,max response,[7],-0.14% (inactive)
same,max response,[12],-6.93% (inactive)
same,Potency,[8],inactive
CCOC(=O)[C@H](CCc1ccccc1)N[C@H]1CS[C@H](c2cccs2)CN(CC(=O)O)C1=O,max response,[7],3.7% (inactive)
same,"parasite growth, % of DMSO control",[9],5.73%
O[C@@H](CNC[C@H](O)[C@H]1CCc2cc(F)ccc2O1)[C@@H]1CCc2cc(F)ccc2O1,Potency,[7],11.2 µM (active)
same,"parasite growth, % of DMSO control",[9],6.58%
COc1ccc2c(c1)c(CC(=O)OCC(=O)O)c(C)n2C(=O)c1ccc(Cl)cc1,max response,[7],-13.1% (inactive)
same,"parasite growth, % of DMSO control",[9],78.3%
COc1ccccc1OCC(O)COC(N)=O (stereo not given),max response,[7],-1.63% (inactive)
same,"parasite growth, % of DMSO control",[9],94.6%
NC(N)=NC(N)=NCCc1ccccc1,outcome,[3],inactive
same,Potency,[10],inactive
same,max response,[11],-24.7% (inactive) and -24.4% (inactive)
same,max response,[7],18.8% (inactive) and 0.965% (inactive)
same,max response,[12],-5.89% (inactive) and -15.7% (inactive)
same,Potency,[8],inactive
same,"parasite growth, % of DMSO control",[9],21.2%
